# PubChem BioAssay AID720598 (Broad Institute, 2013)
# Potency and affinity values are given separately. The source made the active and inactive calls.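 Rule for the calls: active = viability drop at all three exposure times, fitted half-maximal dose at most twice the top valid dose; inconclusive = exposure times disagree in their calls; inactive = inactive at every exposure time.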
# Test: time-course viability loss in HT-29 cells – cell-based, CellTiter-Glo, multiple timepoints, dry powder, HRas target identification project, dose response (AID 720598)
row,Structure (SMILES),outcome
1,CCC(=O)N(c1ccc(OC)c(Cl)c1)C(C(=O)NCCc1ccccc1)c1cccs1 (configuration not stated),inactive
2,Cc1onc(C(=O)N2CCN(C(c3ccncc3)c3ccncc3)CC2)c1[N+](=O)[O-],inactive
